Assay results published in PubChem BioAssay (NCATS).
Inconclusive results are not listed. Entries that show only a call come without a potency. Calls of active or inactive are those of the source. Calls come from the whole dose curve; as a rule, active = well fitted cell-killing curve with a large enough effect; inconclusive = small, poorly fitted or top-dose-only effect, or effect the other way; inactive = no such curve, though single readings can be large or run the other way.

Key:
[1] = Quantitative High-Throughput drug screen in 47 multiple myeloma cell lines against the NCATS MIPE library collection: H1112_PLB cell viability assay (AID 1918967; note: nearly all actives have a fitted effect of over 30% in size; note: potency is the fitted concentration of half-maximal effect)
Outline: (§1)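 Myeloma cell lines, 500 cells per well, exposed to MIPE 4.0 library compounds for 48 h at 37C, 5% CO2. Viability from ATP by CellTiter-Glo luminescence; normalised to DMSO (100%) and media-only (0%) wells.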

[2] = Quantitative High-Throughput drug screen in 47 multiple myeloma cell lines against the NCATS MIPE library collection: KMS27_JCRB cell viability assay (AID 1918970); note: nearly all actives have a fitted effect of over 30% in size
Outline: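 Luminescent ATP read-out (CellTiter-Glo, 5 min at room temperature) after 48 h compound exposure of 500 KMS27_JCRB cells per well; DMSO wells define full viability and media-only wells zero.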

[3] = Quantitative High-Throughput drug screen in 47 multiple myeloma cell lines against the NCATS MIPE library collection: KMS12BM_JCRB cell viability assay (AID 1918971); note: nearly all actives have a fitted effect of over 35% in size; note: potency is the fitted concentration of half-maximal effect
Outline: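 qHTS of the MIPE 4.0 collection: 500 myeloma cells/well, 48 h drug exposure at 37C in 5% CO2, then CellTiter-Glo for 5 min at room temperature before luminescence reading.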

[4] = Quantitative High-Throughput drug screen in 47 multiple myeloma cell lines against the NCATS MIPE library collection: KMS12PE_JCRB cell viability assay (AID 1918972); note: nearly all actives have a fitted effect of over 30% in size
Outline: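 Myeloma cells (500 per well) were exposed to MIPE 4.0 compounds by pin transfer and incubated 48 hours at 37C, 5% CO2. Viability was read as ATP by CellTiter-Glo luminescence, normalised to DMSO (100%) and media-only (0%) wells.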

[5] = Quantitative High-Throughput drug screen in 47 multiple myeloma cell lines against the NCATS MIPE library collection: Karpas25_ECACC cell viability assay (AID 1918968; note: nearly all actives have a fitted effect of over 35% in size; note: potency is the fitted concentration of half-maximal effect)
Outline: as §1

[6] = Quantitative High-Throughput drug screen in 47 multiple myeloma cell lines against the NCATS MIPE library collection: KMS21BM_JCRB cell viability assay (AID 1918974); conditions: ATP luminescence, 48 h; viability: at 45.8 µM (top of the series) unless noted
Outline: as §1

[7] = Quantitative High-Throughput drug screen in 47 multiple myeloma cell lines against the NCATS MIPE library collection: JJN3_DSMZ cell viability assay (AID 1918966; note: potency is the fitted concentration of half-maximal effect; nearly all actives have a fitted effect of over 50% in size)
Outline: as §1

For Cc1cccc(-c2nn(C(=S)Nc3ccccc3)cc2-c2ccnc3ccccc23)n1, the Potency [1] was 16.6 µM (active), the Potency [2] was “inactive” and the Potency [3] was 14.8 µM (active). For the same compound, the Potency [4] was “inactive”.

In the case of Nc1nc2c(ncn2COCCO)c(=O)[nH]1, the Potency [2] is reported as “inactive”.

With CCOc1cc(C=C2C(=O)N(c3ccccc3)N=C2C)cc(Cl)c1OCC(=O)OC the Potency [5] was 8.33 µM (active).

For NC(=O)c1ccc(I)c([N+](=O)[O-])c1, the Potency [1] was “inactive” and the Potency [5] was 23.5 µM (active).

In the case of CC(C)OC(=O)C1=CN(C(=O)c2ccc(F)c(F)c2)CC(C)(C)c2c1[nH]c1ccccc21, the Potency [1] is reported as “inactive” and the Potency [5] is reported as “inactive”.

For O=C(C=Cc1ccc(/C=C/C(=O)Nc2ccc(C3=NCCN3)cc2)cc1)Nc1ccc(C2=NCCN2)cc1, the Potency [1] was “inactive”, the Potency [5] was “inactive” and the Potency [4] was “inactive”.

For C[C@H](NC(=O)Cc1cc(F)cc(F)c1)C(=O)N[C@@H]1C(=O)N(C)c2ccccc2-c2ccccc21, the Potency [1] was 5.9 µM (active), the Potency [5] was 5.26 µM (active) and the Potency [3] was “inactive”. The viability [6] was 138% (active).

With NC(=O)c1ccc(-c2nc(-c3ccc4c(c3)OCCO4)c(-c3ccccn3)[nH]2)cc1 the Potency [1] was “inactive” and the Potency [3] was “inactive”.

For CN(C(=O)c1ccc(F)cc1C(F)(F)F)C1CCN(c2nnc(-c3ccnn3C)c3ccccc23)CC1, the Potency [3] was “inactive”.

With COc1ccc2nc(S(=O)Cc3ncc(C)c(OC)c3C)[nH]c2c1 (centres undefined) the Potency [5] was “inactive” and the Potency [3] was “inactive”.

With c1ccc(-c2nn3c(c2-c2ccnc4cc(OCCN5CCOCC5)ccc24)CCC3)nc1 the Potency [1] was 4.18 µM (active), the Potency [2] was “inactive” and the Potency [3] was 26.4 µM (active).

With Nc1nccc(-c2ccc3noc(-c4ccc(Cl)cc4)c3c2)n1 the Potency [1] was “inactive”, the Potency [5] was “inactive” and the Potency [2] was “inactive”.

With OC(CN1CCC(Cc2ccc(F)cc2)CC1)c1ccc(Cl)cc1 (centres undefined) the Potency [1] was “inactive”, the Potency [2] was “inactive” and the Potency [3] was “inactive”. For the same compound, the Potency [4] was “inactive” and the Potency [6] was “inactive”.

In the case of CC(C)NCC(O)COc1ccc(COCCOC(C)C)cc1 (centres undefined), the Potency [1] is reported as “inactive”, the Potency [5] is reported as “inactive” and the Potency [4] is reported as “inactive”.

In the case of CN(C)C(=O)c1ccc(S(=O)(=O)c2ccc(NC(=O)[C@@](C)(O)C(F)(F)F)c(Cl)c2)cc1, the Potency [5] is reported as 3.72 µM (active).

With COc1ccc(C2=N[C@H](c3ccc(Cl)cc3)[C@H](c3ccc(Cl)cc3)N2C(=O)N2CCNC(=O)C2)c(OC(C)C)c1 the Potency [1] was 18.7 µM (active) and the Potency [3] was 20.9 µM (active).

In the case of Cc1ccc(-n2nc(C(C)(C)C)cc2NC(=O)Nc2ccc(OCCN3CCOCC3)c3ccccc23)cc1, the Potency [1] is reported as 1.18 µM (active) and the Potency [5] is reported as 1.05 µM (active).

With CC1(C)Cc2c(-c3ccccc3)c(-c3ccc(Cl)cc3)c(CC(=O)O)n2C1 the Potency [7] was 20.9 µM (active) and the Potency [3] was 20.9 µM (active).

In the case of N#Cc1ccc(C(c2ccc(C#N)cc2)n2cncn2)cc1, the Potency [4] is reported as “inactive”.
